In PubChem BioAssay AID777 (Sanford-Burnham Center for Chemical Genomics, 2007):
The whole screen tested about 96,000 compounds, of which about 19,000 (20%) were called active.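 Rule for the calls: active = blocking of liver enzyme CYP2C9 beyond about 50% at 5 µM (limit read from the data); inactive = the rest.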 Not all results are given here.

target: Cytochrome P450 2C9 (Homo sapiens) (UniProt P11712); test: blockers of cytochrome P450 2C9 activity – biochemical, luminescence, ADME assay, primary screen (AID 777); settings: CYP2C9 Supersomes, luciferin-H conversion, at 5 µM, stronger effect = higher value
Sequence (P11712 whole entry, looked up): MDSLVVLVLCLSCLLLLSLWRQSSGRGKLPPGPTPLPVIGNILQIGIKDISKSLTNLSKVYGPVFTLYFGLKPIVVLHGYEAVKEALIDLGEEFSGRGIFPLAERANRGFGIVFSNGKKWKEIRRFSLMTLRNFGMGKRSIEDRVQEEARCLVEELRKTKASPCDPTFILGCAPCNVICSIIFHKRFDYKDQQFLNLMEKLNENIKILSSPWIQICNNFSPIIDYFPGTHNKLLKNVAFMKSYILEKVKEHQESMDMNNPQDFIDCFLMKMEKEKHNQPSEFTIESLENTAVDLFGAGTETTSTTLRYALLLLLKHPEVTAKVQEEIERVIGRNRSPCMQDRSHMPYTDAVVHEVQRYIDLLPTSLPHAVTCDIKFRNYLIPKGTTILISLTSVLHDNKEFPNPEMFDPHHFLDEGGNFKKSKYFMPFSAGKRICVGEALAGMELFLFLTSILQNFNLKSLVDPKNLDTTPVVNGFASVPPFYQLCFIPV

Structure (SMILES) | inhibition
N#CC1=C(N)Oc2cc(O)ccc2C1C1CCCCC1 (stereo unspecified) | 44.8% (inactive)
CN(C)CCNC(=O)C(C(=O)c1ccccc1)n1ccccc1=O (stereo unspecified) | -3.6% (inactive)
Cc1c2cnn(-c3ccccc3)c(=O)c2c(C)n1CCCC(=O)N1CCN(C)CC1 | -0.9% (inactive)
N#C/C(=C1\CCCN1)c1nc(-c2ccccc2)cs1 | 40.4% (inactive)
O=C(CSCc1ccccc1Cl)NNC(=O)c1ccccc1 | -1.6% (inactive)
O=C(CSc1c2c(nc3ccc(Cl)cc13)CCCC2)NCc1ccco1 | 48.3% (inactive)
COc1cc(OC)c(-n2c(C)cc(C=O)c2C)cc1Cl | 16.9% (inactive)
Cn1c(=O)[nH]c(=O)c2c1nc(N(CCO)Cc1ccccc1)n2Cc1ccccc1Cl | 25.8% (inactive)
Cc1cccc(NC(=O)Nc2cccc(Oc3c(F)c(F)c(F)c(F)c3F)c2)c1 | 20.6% (inactive)
COC(=O)c1cn(CC(=O)NCc2cccs2)c2ccccc12 | 23.2% (inactive)
Cc1nn(Cc2ccc(F)cc2)c(C)c1NC(=O)c1noc2c1CCc1ccccc1-2 | -1.9% (inactive)
CCOC(=O)N1CCN(C(=O)c2cnc3n(c2=O)CCS3)CC1 | -13.7% (inactive)
CN1CCN(c2ccc([N+](=O)[O-])c(Sc3nc4ccccc4[nH]3)c2)CC1 | 52.2% (active)
O=C(Nc1ccc(Cl)cc1)OCc1cc(-c2ccccc2)on1 | 64.4% (active)
COc1ccc(CCN=C2SCC(=O)N2C)cc1OC | 15.5% (inactive)
Cc1noc(NS(=O)(=O)c2ccc(N3CC(O)=C(c4ccccc4)C3=N)cc2)c1C | 3.3% (inactive)
CCN(CC)CCN1C(=O)C(=O)/C(=C(/O)c2ccccc2)C1c1ccccc1F (stereo unspecified) | -5.9% (inactive)
CCCN(CCC)C(=O)C1c2ccccc2Oc2ccccc21 | 53.1% (active)
O=C(c1ccccc1Oc1ccccc1)N1CCN(c2ccc(F)cc2)CC1 | 77% (active)
O=C(CNS(=O)(=O)c1ccc(Br)s1)N1CCN(C(=O)c2ccco2)CC1 | 31.1% (inactive)
CC1Cc2ccccc2N1C(=O)c1cc2sccc2n1Cc1ccccc1 (stereo unspecified) | 61.6% (active)
COC(=O)CSc1nnc(-c2cccnc2)o1 | -12.9% (inactive)
Cc1ccsc1-c1nc(CSCC(=O)NCCN2CCCC2)c(C)o1 | 7.3% (inactive)
CCOC(=O)c1ccc(-c2ccc(C(=O)Nc3cccnc3)o2)cc1 | 14.6% (inactive)
COc1ccccc1CCNC(=O)c1cnccn1 | -35.8% (inactive)
CCOC(=O)c1ccc(COC(=O)CCc2nc(-c3ccccc3)c(-c3ccccc3)o2)cc1 | 85.6% (active)

Structure (SMILES) | inhibition
COCCCn1c2nc3ccccc3nc2c2c(=O)n(Cc3ccc(Cl)cc3)c(C)nc21 | 20.5% (inactive)
O=C(C1=C(O)C(=O)N(c2ncccn2)C1c1cccs1)c1ccco1 (stereo unspecified) | -13.2% (inactive)
CC1CCN(c2nc3c(c(=O)[nH]c(=O)n3C)n2CCCc2ccccc2)CC1 | 40.9% (inactive)
O=c1[nH]n(-c2cccc(Cl)c2)c2ncccc12 | -10.7% (inactive)
COc1ccc(OCCCC(=O)Nc2nnc(C3CCCO3)s2)cc1 (stereo unspecified) | 45.3% (inactive)
O=c1c(-c2ccc3c(c2)OCCO3)c(C(F)(F)F)oc2cc(O)cc(O)c12 | 87.3% (active)
CSc1sc(C)cc1C1C(C#N)=C(N)N(c2cccnc2)C2=C1C(=O)CCC2 (stereo unspecified) | 23% (inactive)
O=C(NC1CCCCC1)c1cc([N+](=O)[O-])ccc1N1CCOCC1 | 1.4% (inactive)
CCN(CC(=O)NCc1cccs1)c1nnnn1-c1ccccc1 | -1.7% (inactive)
CCOC(=O)c1cnn(Cc2ccccc2Cl)c1N | 22% (inactive)
COCCCNC(=O)c1ccc2c(c1)ncn2-c1ccccc1OC | -38.2% (inactive)
CCN(Cc1cc2cc(C)ccc2[nH]c1=O)S(=O)(=O)c1ccccc1 | 5.9% (inactive)
COC(=O)C(NC(C)=O)(Nc1nc2c(s1)CCCC2)C(F)(F)F (stereo unspecified) | 26.9% (inactive)
COc1ccccc1CNC(=O)C1CCN(S(C)(=O)=O)CC1 | -17.1% (inactive)
COc1ccccc1N(C(=O)Cn1nnc2ccccc21)C(C(=O)NCc1ccco1)c1ccc(C)o1 (stereo unspecified) | 70.3% (active)
CCCCOC(=O)c1[nH]c(C)c(C(=O)OC)c1C | 61.2% (active)
O=C(NCc1ccccn1)c1cc(-c2ccccc2Cl)on1 | -163% (inactive)
CCCC(=O)C1CCN(Cc2ccccc2)CC1 | -8.7% (inactive)
COCCn1c(SCc2nc3cc(OC)c(OC)cc3c(=O)[nH]2)nnc1-c1ccncc1 | -18.5% (inactive)
Cc1ccccc1NC(=O)c1cnn(-c2ccccc2)c1NC(=O)c1ccco1 | 1.2% (inactive)
Cc1cccc(NC(=O)/C(=C\c2ccco2)NC(=O)c2ccccc2)c1 | 32.5% (inactive)
COc1cccc(NC(=O)C2CCCN2C(=O)OCc2ccccc2)c1 (stereo unspecified) | 15.8% (inactive)
Cn1c(C(=O)NCCCN2CCCCC2)cc2sccc21 | 6.6% (inactive)
COc1ccc(OC)c(CN2C(=O)CCC2(C)C(=O)NC2CCCCCC2)c1 (stereo unspecified) | 30% (inactive)
O=S(=O)(NCc1cccnc1)c1ccc(Cl)nc1 | 6.6% (inactive)
Cc1ccc(SCC2=NNC(=O)C2)cc1 | -7.3% (inactive)

Structure (SMILES) | inhibition
CCOC(=O)N1CCN(C(=O)COc2ccc(Br)cc2)CC1 | -4.3% (inactive)
CCCCOc1ccc(Cl)cc1CSc1nncn1N | 74.2% (active)
O=c1[nH]nc(Cc2ccccn2)c2ccccc12 | -9.2% (inactive)
O=C(NCc1ccco1)c1cc2sccc2n1Cc1ccc(F)cc1 | 60.8% (active)
COc1ccc(Cl)cc1C(=O)Nc1ccc(N(C)C(C)=O)cc1 | -206% (inactive)
Cc1ccc(-n2ncc3c(Nc4cccc(C(=O)O)c4)ncnc32)cc1 | 29.6% (inactive)
O=C(/C=C/Nc1ccccc1)c1cnc(-c2ccccc2)s1 | 12.6% (inactive)
Cc1ccccc1C(=O)N1CCC(C(=O)Nc2ccc(S(=O)(=O)N(C)C(C)C)cc2)CC1 | 61.2% (active)
COc1ccc(C2C=C(c3ccc(Br)cc3)Nc3nc(NS(C)(=O)=O)nn32)cc1 (stereo unspecified) | -11.7% (inactive)
CCOC(=O)C1=C(CN2CCc3ccccc32)NC(=O)NC1c1cccc([N+](=O)[O-])c1 (stereo unspecified) | 25.1% (inactive)
COc1cc(/C=C(\C#N)c2nc3c(s2)CC(C)CC3)ccc1O (stereo unspecified) | -74.5% (inactive)
O=C(Nc1ccc2c(c1)OCCO2)C(c1ccc(F)cc1)N1CCCCC1 (stereo unspecified) | 67.1% (active)
Cc1nn2c(c1-c1ccccc1)N=C(c1ccco1)CC2c1ccccc1 (stereo unspecified) | 63.5% (active)
CC(=O)Nc1cc2ccc(OC(C)=O)cc2oc1=O | -29.1% (inactive)
Cc1ccc(C(C(=O)NC2CCCCC2)N(C(=O)c2csnn2)C2CC2)o1 (stereo unspecified) | 26.6% (inactive)
COc1ccc(CCN(C(=O)COc2ccccc2)c2nc(-c3ccccc3)cs2)cc1OC | 75.2% (active)
CCCCCCCC(=O)NC(Nc1ccccc1OC)C(Cl)(Cl)Cl (stereo unspecified) | 12.1% (inactive)
C=CCn1c(SCc2csc(C)n2)nc2scc(-c3ccc(C)o3)c2c1=O | 48% (inactive)
Cc1cc(C(=O)COC(=O)CCCN2C(=O)c3ccccc3C2=O)c(C)n1C | -21.1% (inactive)
COc1ccc(C2CC(=O)Nc3sc(=N)c4c(N)c(C#N)c(N)nc4c32)cc1OC (stereo unspecified) | 41.6% (inactive)
CC(N=Cc1nc(-c2ccccc2)oc1O)c1ccccc1 (stereo unspecified) | 66.7% (active)
c1ccc(CSc2nnc(-c3ccco3)c(-c3ccco3)n2)cc1 | 72.9% (active)
Cc1cc(C(=O)OC(C)C(=O)Nc2cccc(S(=O)(=O)N3CCOCC3)c2)c(C)o1 (stereo unspecified) | 97.4% (active)
N#CC1=C(N)N(c2ccc(F)cc2)C(=O)C1 | -13.8% (inactive)
Cc1cccc(NC(=O)c2cc(N3C(=O)CCC3=O)ccc2Cl)n1 | 20.2% (inactive)
O=C(CCS(=O)(=O)c1ccccc1)Nc1nc2c(s1)CCCC2 | 60.8% (active)

Structure (SMILES) | inhibition
CS(=O)(=O)N1CCN(c2cccc(Cl)n2)CC1 | 19.9% (inactive)
C=C(C)Cn1c(N2CCCC2)nc2c1c(=O)[nH]c(=O)n2C | -5% (inactive)
Cc1cc(NC(=O)COc2ccc(Cl)cc2Cl)n(CCC#N)n1 | 16.2% (inactive)
Cc1ccc(N2CCN(S(=O)(=O)N(C)C)CC2)cc1Cl | 11% (inactive)
N#Cc1nc(Cc2ccccc2)oc1NCCc1ccccc1 | 39.2% (inactive)
CCC(c1nnnn1Cc1ccco1)N(CCc1ccccc1)Cc1cc2cccc(C)c2[nH]c1=O (stereo unspecified) | 29% (inactive)
N#C/C(=C\c1ccccc1)c1n[nH]c(Cn2cncn2)n1 | 27% (inactive)
COCCOC(=O)C1=C(C)Nc2nc(C)nn2C1c1ccccc1 (stereo unspecified) | 16.7% (inactive)
Fc1ccc(CNc2nc3ccccc3n3nnnc23)cc1 | 11.6% (inactive)
COc1ccc(Nc2oc(-c3ccccc3Cl)nc2C#N)cc1 | 47% (inactive)
Cc1nc2ccccc2c2oc(C(=O)NCC3CCCO3)cc12 (stereo unspecified) | 0.9% (inactive)
CCc1ccc2oc(=O)cc(CN3CCCCC3C)c2c1 (stereo unspecified) | 54.9% (active)
OC(COCCC12CC3CC(CC(C3)C1)C2)CN1CCCCC1 (stereo unspecified) | 3.4% (inactive)
O=C(CSc1nnnn1-c1ccc2c(c1)CCC2)Nc1ccc2c(c1)OCCO2 | 0.6% (inactive)
CCC1CCCCN1CCCNC(=O)Cn1nc(-c2ccccc2)ccc1=O (stereo unspecified) | 9.1% (inactive)
O=C(c1cccs1)N1CCCC(c2nc(-c3ccc(F)cc3)no2)C1 (stereo unspecified) | 76.9% (active)
COc1ccc(OCCCC(=O)Oc2ccc(OC)cc2)cc1 | 11.2% (inactive)
CCC(C)n1[nH]c(=O)c2c(C)cc(C)nc21 (stereo unspecified) | 10.8% (inactive)
O=C(Nc1cccc(-c2nnc(-c3ccccc3)o2)c1)C1CCCO1 (stereo unspecified) | 27.5% (inactive)
CC(=O)Nn1cc2c(=O)n(C)c(=O)n(C)c2c1 | -1.4% (inactive)
COC(=O)c1sccc1NC(=O)CCC1CCCC1 | -11.7% (inactive)
CCC(c1nnnn1Cc1ccco1)N(Cc1cc2cc(OC)ccc2[nH]c1=O)C1CCCCC1 (stereo unspecified) | 58.2% (active)
CCCCC(CC)C(=O)Nc1ccc(Cl)cn1 (stereo unspecified) | 7.6% (inactive)
